Assay outcomes deposited in PubChem BioAssay by National Center for Advancing Translational Sciences (NCATS).
HT1080NT lethal – kills 2HG-producing HT-1080-NT fibrosarcoma cells; HT-1080-NT fibrosarcoma viability, CellTiter-Glo ATP luminescence, 48 h; Potency, µM (doses to about 46.1 µM), without a hit: at the top dose activity, negative = less viability, hits mostly cytotoxic; 1.6% of 360,000 active;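 note: NT is the 2HG producing partner of a matched IDH1 knockdown line; 0% = DMSO-treated cells and -100% = media-only wells without cells; nearly all actives have a fitted effect of over 55% in size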
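750 cells/well, RPMI + 5% FBS; 2 h settle, compound pin-transfer, 48 h at 37 degrees C. CellTiter-Glo 10 min RT, luminescence. Normalized to DMSO and media-only wells.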
SW480 rereplic – DNA re-replication induction in SW480 cells | SW480 DNA re-replication, Hoechst DNA content imaging, 48 h | Potency, µM (highest dose often 46.1 µM), without a hit: top-dose re-replication activation, usual class: activators | 1.8% of 340,000 active; note: % of control where 0% means no effect; nearly all actives have a fitted effect of over 55% in size
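Image-based DNA-content assay: after two days of treatment, nuclei were labelled with the DNA dye Hoechst and imaged, and hits were compounds raising the count of nuclei showing high fluorescence intensity.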
KB-V1 MDR tox – KB-V1 MDR subline cytotoxicity. KB-V1 MDR cells viability, CellTiter-Glo, 72 h. Potency, µM (doses to about 46.1 µM), most hits filed as cytotoxic. 3.4% of 400,000 active; note: % is set by controls: 0 for no effect and ±100 for the full control effect; nearly all actives have a fitted effect of over 60% in size
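In this primary screen, KB-V1 cells overexpressing P-gp are incubated with library compounds (lowest to highest concentration) for 72 h at 37 degrees C before a luminescent ATP viability read.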
KB-3-1 tox – kills parental KB-3-1 adenocarcinoma cells | KB-3-1 viability, CellTiter-Glo ATP luminescence, 72 h | Potency, µM (doses to about 46.1 µM), most hits filed as cytotoxic | 1.4% of 400,000 active | AID 1347075; note: % is set by controls: 0 for no effect and ±100 for the full control effect; nearly all actives have a fitted effect of over 60% in size
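Cytotoxicity in the drug-sensitive parental line KB-3-1 was scored as loss of CellTiter-Glo luminescence following 72 h incubation with compound. Values come from curve fitting of normalized concentration-response data.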
HT1080 IDH1KD tx – kills HT-1080 cells with IDH1 knockdown; AID 686971; HT-1080 IDH1 knockdown viability, ATP luminescence, 48 h; 2% of 360,000 active; Potency, µM (top dose mostly 46.1 µM), for the others: at the top dose activity, negative = toxicity, usual class: cytotoxic;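 note: 0% = DMSO wells and -100% = cell-free medium wells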
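IDH1KD HT-1080 cells, 750/well, RPMI + 5% FBS; compound pinned after 2 h settling; 48 h, 37 °C; CellTiter-Glo luminescence; % activity normalised to DMSO and no-cell wells; curves fitted, classed by r2 and efficacy.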
MCF10A rerep – DNA re-replication induction in MCF 10a cells; MCF 10A DNA re-replication, Hoechst nuclear intensity, 48 h; Potency, µM (top dose mostly 46.1 µM), inactives show top-dose activity, positive = re-replication, hits mostly activators; 2.9% of 350,000 active; note: % of control where 0% means no effect; nearly all actives have a fitted effect of over 50% in size
The depositor's hits bear a star; i = inactive; ? = inconclusive; nt = not tested or not shown; [ ] = another dose, or the depositor's remark. Rows were chosen to be rich in hits. Some 8% of all compounds tested hit in one or more screens of this group. Calls come from the whole dose curve; as a rule, active = well fitted curve in the direction sought with a large enough effect; inconclusive = small, poorly fitted or top-dose-only effect, or another doubt; inactive = no such curve, though single readings can be large; an effect the other way counts as inactive or inconclusive. Potency is the fitted concentration of half-maximal effect.

SMILES	HT1080NT lethal	SW480 rereplic	KB-V1 MDR tox	KB-3-1 tox	HT1080 IDH1KD tx	MCF10A rerep
COc1cccc(C(=O)C2CCCN(Cc3cccn3-c3ccccn3)C2)c1 (stereo not drawn)	?	5.4%	i	i	?	-1.9%
COc1cc(NS(=O)(=O)c2ccc3[nH]c4c(c3c2)CCCCCC4)cc(OC)c1	nt	nt	?	i	nt	nt
Cc1cccc(N2C(=O)CC(SC(=Nc3ccccc3)Nc3ccccc3)C2=O)c1 (stereo not drawn)	-17.3%	3.4%	18.4µM*	?	-22.6%	23.0%
CC(/C=C/c1ccc(C)o1)=C\C(=O)O	4.7%	8.5%	i	i	-3.7%	23.1µM*
COc1ccc(CC2(CO)CCN(Cc3ccc(OC(F)(F)F)cc3)CC2)cc1	?	?	i	?	-21.5%	16.7%
CCOc1ccccc1NS(=O)(=O)c1c(-c2ccc(C)cc2)csc1C(=O)OC	nt	nt	i	?	nt	nt
Cc1cccc(NC(=O)CNC(=O)Cn2ncc(Cl)c(Cl)c2=O)c1C	25.9µM*	8.2µM*	?	?	7.31µM*	5.17µM*
COc1cccc(-c2nn(C)c3sc(C(=O)Nc4ccc5c(c4)OCCO5)cc23)c1	-19.7%	12.4%	18.4µM*	i	-27.5%	?
COc1ccccc1-c1nn2c(-c3cc(C)[nH]n3)nnc2s1	nt	nt	i	i	nt	nt
O=C(c1cccs1)N1CCCc2cc(NS(=O)(=O)c3ccc(F)cc3)ccc21	nt	nt	i	i	nt	nt
CCNC(=S)N/N=C1\C(=O)c2cccc3cccc1c23	4.2%	-2.8%	i	i	1.8%	20.6µM*
COc1ccc(-c2nc(N3CCCC3)[nH]c(=O)c2C#N)cc1	4.9%	-9.2%	i	?	2.1%	?
CCCC(=O)Nc1cc(C)c(O)c(-c2nc3ncccc3o2)c1	nt	nt	i	i	nt	nt
COc1ccc(NC(=O)C2Cc3c(-c4ccccc4)ccnc3O2)cc1OC (stereo not drawn)	-11.7%	nt	?	16.4µM*	?	nt
CCc1cccc(NC(=O)CSc2ncc3c(n2)-c2ccccc2N(Cc2ccccc2C)S3(=O)=O)c1	nt	nt	i	i	nt	nt
Cc1ccc(-n2ncc(C(=O)NCc3ccc4c(c3)OCO4)c2C2CCN(C(=O)OC(C)(C)C)CC2)c(C)c1	nt	nt	i	i	nt	nt
CCOC(=O)c1ccc(NC(=O)CC2C(=O)N(c3cccc(OC)c3)C(=O)N2Cc2ccc(OC)cc2)cc1 (stereo not drawn)	nt	nt	i	i	nt	nt
Cc1ccccc1C(=O)N1CCN(c2ccc(NC(=O)c3cccnc3)cc2)CC1	-2.1%	-3.7%	?	i	-7.6%	6.3%
COC(=O)N1CCN(c2ccc(Cl)c(Cl)c2)CC1	-1.8%	-0.6%	23.1µM*	?	6.3%	19.8%
O=C(Cn1c(NCCCO)nc2ccccc21)c1ccco1	1.5%	?	i	i	-2.3%[9.24 µM]	18.4µM*
COc1ccc(S(=O)(=O)N2c3cc(Cl)ccc3Oc3nc4ccccc4nc32)cc1	?	2.06µM*	7.31µM*	2.06µM*	0.92µM*	1.03µM*
COc1ccc(C2NC(=S)NC(C)=C2C(=O)c2ccccc2)cc1OC (stereo not drawn)	2.2%	23.1µM*	13µM*	?	8.1%	?
CC(C)NC(=O)NC(=O)CSc1nnc(COc2ccccc2F)n1C(C)C1CC2CCC1C2 (stereo not drawn)	?	?	i	?	?	12.6µM*
O=C(COc1ccc(C(=O)c2ccc(F)cc2)cc1)Nc1cccc(S(=O)(=O)N2CCOCC2)c1	-12.5%	-1.9%	11.6µM*	i	-12.6%	10.1%
CC(=O)c1c(C)oc2c(Cl)cc(NS(=O)(=O)c3cc(C)c(C)cc3C)cc12	nt	nt	i	i	nt	nt
SMILES	HT1080NT lethal	SW480 rereplic	KB-V1 MDR tox	KB-3-1 tox	HT1080 IDH1KD tx	MCF10A rerep
CC(=O)Nc1c(I)c(C(=O)N[C@H]2[C@@H](O)[C@H](O)[C@H](CO)O[C@@H]2O)c(I)c(N(C)C(C)=O)c1I	nt	-2.5%[20.6 µM]	nt	nt	nt	-1.9%[20.6 µM]
CCOC(=O)N1CCN(c2cc(=O)n(Cc3ccc(F)cc3)c(=O)[nH]2)CC1	3.8%	20.6µM*	i	i	5.2%	11.6µM*
Cc1ccc(Nc2sc(C(=O)c3ccccc3)c(N)c2S(=O)(=O)c2ccccc2)c(C)c1	nt	nt	i	i	nt	nt
Cc1noc(NS(=O)(=O)c2ccc(NC(=O)c3ccc(Br)cc3)cc2)c1C	nt	nt	?	i	nt	nt
OCCSc1ncnc2c1oc1ccccc12	-0.2%	-1.2%	i	i	0.6%	2.4%
N#C/C(=C\c1ccc(N2CCOCC2)o1)C(=O)Nc1ccc(O)cc1	0.5%	?	i	i	-7.6%	?
CN(Cc1ccccc1)C(=O)c1cccc(NC(=O)Cc2ccc(NC(=O)C3CCN(C(=O)CCc4ccccc4)CC3)cc2)c1	-10.5%	4.2%	i	?	-20.1%	-0.1%
C/C=C/C=C/C(=O)OC(C)C(=O)Nc1cc([N+](=O)[O-])ccc1OC (stereo not drawn)	-13.7%	0.3%	i	i	-11.9%	-0.2%
COc1ccc(OC)c(NS(=O)(=O)c2ccc3[nH]c4c(c3c2)CCCCC4)c1	nt	nt	16.4µM*	?	nt	nt
COc1ccc(N(CC(=O)NCCSc2ccccc2)S(C)(=O)=O)cc1	-5.0%	3.3%	i	?	-7.1%	-1.6%
O=C(NCCCN1CCc2ccccc2C1)Nc1ccc(Cl)cc1	?	-1.0%	14.6µM*	i	?	0.2%
CCC(C)NC(=O)c1ccc(C2SCC(=O)N2Cc2ccccc2)cc1 (stereo not drawn)	-5.1%	-3.3%	?	i	0.0%	-2.0%
COc1c(Cl)cc(C(=O)NN)cc1Cl	2.06µM*	13µM*	i	i	2.59µM*	?
COc1ccc(C(=O)Nc2ccccc2C(=O)NCc2cccnc2)cc1OC	-0.1%	9.6%	nt	nt	0.7%	4.4%
Cc1cccc2c1NC(=O)/C2=C\C(=O)c1cccs1	18.4µM*	?	?	i	16.4µM*	?
O=C(c1ccc(Cl)cc1)C1CCCN(Cc2cccn2-c2ccccn2)C1 (stereo not drawn)	16.4µM*	2.1%	i	i	23.1µM*	5.6%
CCn1cc(C(=O)OCC(=O)Nc2cccc(Cl)c2C)c(=O)c2ccc(C)nc21	nt	nt	i	i	nt	nt
CCN(CC)C(=O)c1sc2nc(-c3cccs3)cc(-c3ccc(Cl)cc3)c2c1N	9.2%	13µM*	i	i	11.5%	?
O=C(C1CC=CCC1)N1CCC(CO)(Cc2ccc(Cl)cc2)CC1 (stereo not drawn)	-19.8%	-13.4%	11.6µM*	?	2.1%	0.5%
COc1ccc(NS(=O)(=O)c2cc(NC(=O)c3ccc(=O)[nH]n3)ccc2C)cc1	25.9µM*	18.4µM*	?	?	?	?
Cc1cc(NS(=O)(=O)c2ccc(NC(=S)NC(=O)c3ccc(C(C)(C)C)cc3)cc2)no1	-4.5%	-10.4%	23.1µM*	i	3.3%	23.5%
